In the library only some 9.5% were active in any assay of this set; here they are far more common.
NS1 inh – blocks influenza NS1 protein function. Potency, µM (titrated, usually from 46.1 µM), for inactives: at the highest dose activity, positive = more growth. hit rate 0.4% among 270,000; calls by dose curve; note: actives are rising curves; nearly all actives have a fitted effect of over 50% in size
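Compounds were scored for reversing the slow growth caused by influenza A NS1 in S. cerevisiae, measured by optical density at 600 nm. Assay medium contained 2% galactose at pH 6.0; NS1-free yeast of the same strain were the positive control.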
RE007 growth inh – less growth of the S. pombe RE007 Vpr strain; S. pombe RE007 Vpr strain, BacTiter-Glo ATP luminescence, 24 h; Potency, µM (highest dose often 92.2 µM), for inactives: at the top dose activity change, negative = less growth, actives largely listed as inhibitors; hit rate 0.21% among 360,000; active = well fitted falling curve with a large enough effect; inconclusive = small, poorly fitted or top-dose-only effect; inactive = no such curve, though single readings can be large or run the other way; note: % is set by controls: 0 for no effect and ±100 for the full control effect; nearly all actives have a fitted effect of over 50% in size
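Fission yeast RE007 carrying one integrated HIV-1 vpr copy, seeded at OD 0.01 in PMG+AL medium with 23 nL pinned compound. Grown 24 h at 30 degrees; viability read by BacTiter-Glo luminescence after 5 min.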
Pf growth 96h – P. falciparum growth inhibition at 96 hours; P. falciparum luciferase reporter growth, 96 h; hit rate 6.9% among 320,000; Potency, µM (doses to about 28.7 µM), without a hit: top-dose activity change, negative = inhibition, usual class: inhibitors; note: % is set by controls: 0 for no effect and ±100 for the full control effect
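Erythrocytes infected with luciferase-expressing P. falciparum were dispensed at 2% hematocrit and 0.05% parasitemia (final), then incubated with compounds 96 hours at 37 C in 5% CO2. Luminescence after detection reagent addition reported growth.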
SARS PLP yeast – inhibitors of SARS-CoV papain-like protease in yeast | S. cerevisiae expressing SARS-CoV PLpro, growth rescue | Potency, µM (titrated, usually from 32.9 µM), for inactives: at the highest dose activity, positive = growth rescue, hits mostly activators | hit rate 0.19% among 330,000 | AID 485353; calls by dose curve; note: 0% is about no effect; nearly all actives have a fitted effect of over 55% in size
Pf growth 48h – inhibits P. falciparum growth in the first generation, 48 h | hit rate 5.9% among 310,000 | Potency, µM (doses to about 28.7 µM), without a hit: at the highest dose activity change, negative = inhibition, usual class: inhibitors | P. falciparum luciferase growth in erythrocytes, 48 h; note: % is set by controls: 0 for no effect and ±100 for the full control effect
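Firefly luciferase activity from engineered P. falciparum reports growth; inhibitors lower the luminescent signal. Cultures contained 2% hematocrit erythrocytes at 0.1% final parasitemia.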
* = called active by the depositor. Unless noted, calls come from the whole dose curve; as a rule, active = well fitted inhibition curve with a large enough effect; inconclusive = small, poorly fitted or top-dose-only effect, or another doubt; inactive = no such curve, though single readings can be large or run the other way. Potency is the fitted concentration of half-maximal effect.

What do the screens show for `COCCN(CCOC)c1nc(-c2ccc(C)cc2)nc2ccccc12`?
NS1 inh: -67%; RE007 growth inh: 0%; Pf growth 96h: inconclusive; SARS PLP yeast: -5%; Pf growth 48h: 0%

Results for Cc1cc(=O)oc2c1c(C)nn2-c1ccc(Br)cc1 ?
NS1 inh: -3%; RE007 growth inh: 5%; Pf growth 96h: 2.9µM*; SARS PLP yeast: 1%; Pf growth 48h: -28%

How did COc1ccc(S(=O)(=O)N(C)C)cc1NC(=O)c1ccc(OCC2CCCO2)cc1 (configuration not stated) do in these assays?
RE007 growth inh: -8%

How did COc1cc(C(=O)Nc2ccc(C#N)cc2)c([N+](=O)[O-])cc1OC do in these assays?
RE007 growth inh: -7%; Pf growth 96h: 10µM*; SARS PLP yeast: 2%; Pf growth 48h: 8%

Results for CC(C)C(=O)Nc1nnc(NC(=S)Nc2ccccc2)s1 ?
RE007 growth inh: 0%; Pf growth 96h: 12µM*; SARS PLP yeast: 2%; Pf growth 48h: 6%

How did CCc1ccccc1N1C(=O)CN(Cc2cc(OC)c(OC)c(OC)c2)C1=S do in these assays?
NS1 inh: 2%; RE007 growth inh: -9%; Pf growth 96h: inconclusive; SARS PLP yeast: -3%; Pf growth 48h: 5.2µM*

What do the screens show for `O=C(NC1CCN(S(=O)(=O)c2ccccc2F)CC1)c1cccnc1`?
NS1 inh: -12%; RE007 growth inh: 0%; Pf growth 96h: 0%; SARS PLP yeast: -2%; Pf growth 48h: -8%

Results for CCOC(=O)c1ccc(N2C(=O)CC(N3CCCC(C)C3)C2=O)cc1 (configuration not stated) ?
NS1 inh: -35%; RE007 growth inh: 3.2µM*; Pf growth 96h: 31%; SARS PLP yeast: -36%

How did Cc1cc(C)cc(NC(=O)C2CCN(S(=O)(=O)c3ccc4c(c3)NC(=O)C(C)S4)CC2)c1 (configuration not stated) do in these assays?
NS1 inh: 11%; RE007 growth inh: -3%; Pf growth 96h: inconclusive; SARS PLP yeast: -3%; Pf growth 48h: inconclusive

Results for CCn1c(COc2ccc(C)cc2)nnc1SCc1nc2ccccc2[nH]1 ?
NS1 inh: -5%; RE007 growth inh: 12%; Pf growth 96h: inconclusive; SARS PLP yeast: 1%; Pf growth 48h: inconclusive

What do the screens show for `CCCCC(=O)N1C/C=C\C(c2ccc(OC)cc2)N(Cc2ccc(F)cc2)C(=O)[C@H]1Cc1ccccc1` (some centres not stated)?
NS1 inh: -32%; RE007 growth inh: 2%; Pf growth 96h: 10µM*; SARS PLP yeast: -7%; Pf growth 48h: 12µM*

How did COc1ccc(-c2csc(NC(=O)c3cccc(N4C(=O)CCC4=O)c3)n2)cc1OC do in these assays?
RE007 growth inh: -12%; Pf growth 96h: -30%; SARS PLP yeast: -15%; Pf growth 48h: inconclusive

Results for Cc1[nH]n(C(N)=S)c(=O)c1N=Nc1cc(C(F)(F)F)ccc1Cl ?
NS1 inh: -3%; RE007 growth inh: 0%; Pf growth 96h: inconclusive; SARS PLP yeast: 0%; Pf growth 48h: 2%

Results for O=c1cc(N2CCCCC2)c(-c2ccccc2)nn1Cc1ccc(Cl)cc1 ?
NS1 inh: 16%; RE007 growth inh: -12%; Pf growth 96h: -7%; SARS PLP yeast: 1%; Pf growth 48h: 3%

Results for CN1CCN(C(=O)CCn2c(=O)c3cccn3c3cccnc32)CC1 ?
NS1 inh: 3%; RE007 growth inh: -1%; Pf growth 96h: 13µM*; SARS PLP yeast: 14%; Pf growth 48h: 34%

How did CCN(CC)CCCNc1oc(-c2ccc(OC)c(OC)c2)nc1C#N do in these assays?
NS1 inh: 5%; RE007 growth inh: -4%; SARS PLP yeast: -4%; Pf growth 48h: -4%

What do the screens show for `Cc1cc2cc(CCNC(=O)c3ccc(S(=O)(=O)N4CCOCC4)cc3)c(=O)[nH]c2cc1C`?
NS1 inh: -13%; RE007 growth inh: 4%; Pf growth 96h: 8.3µM*; SARS PLP yeast: -7%; Pf growth 48h: inconclusive

Source: PubChem (National Center for Advancing Translational Sciences (NCATS))
